Rows were chosen to be rich in hits. Some 4.2% of all compounds tested hit in one or more screens of this group.
SMARCA2 act – activators of SMARCA2 function. MG213 cells, MMTV-luciferase reporter, dexamethasone, overnight. activation, % at 9.1 µM. actives 1% (n = 370,000). AID 652017; in the data active means activation above about 7.8%;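 further: 0% = vehicle wells and 100% = reference activator wells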
hgDAF12 agonist – activates the H. glycines DAF-12 receptor ligand-binding domain. AID 687014. actives 1.8% (n = 370,000). HEK293 GAL4-hgDAF12 UAS-luciferase reporter, agonist luminescence; normalized to butyrate control. activation, % at 6.8 µM;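 active means activation above a cutoff set at the mean of all screened compounds plus 3 SD, cut at about 10% in these data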;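 further: 0% = DMSO wells and 100% = sodium butyrate wells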
DAX1 inh – blocks DAX1 repression of SF-1 activated StAR promoter; HEK293T StAR-luciferase reporter, SF-1/DAX-1 repression relief; inhibition, % at 6.8 µM; actives 1.1% (n = 370,000); AID 652010;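 active means inhibition above the mean over all tested compounds plus 3 SD, cut at about 3.6% in these data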;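 further: 0% = DAX-1 cells with DMSO and 100% = cells lacking DAX-1 with DMSO; higher inhibition means more luminescence from relief of DAX-1 repression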
hcDAF12 agonist – activators of H. contortus DAF-12 nuclear receptor. HEK293 hcDAF-12 lit1-tk-luc reporter, luminescence; 0% DMSO, 100% Δ7-dafachronic acid. activation, % at 6.8 µM. actives 1.4% (n = 370,000);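 active means activation above the mean of all tested compounds plus 3 SD, cut at about 5.5% in these data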;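 further: 100% = response to 3 µM Δ7-dafachronic acid high control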
ssDAF12 agonist – S. stercoralis DAF-12 activation, primary screen; AID 652126; activation, % at 6.8 µM; actives 1% (n = 370,000); HEK293 ssDAF-12/GRIP1 lit1-tk-luc reporter, luminescence; % of 3 µM dafachronic acid response;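 active means activation above the mean over all tested compounds plus 3 SD, cut at about 0.9% in these data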;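 further: 0% = DMSO-only wells and 100% = 3 µM delta7-dafachronic acid wells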
* marks the source's active call; other numbers are inactive results.

SMILES | SMARCA2 act | hgDAF12 agonist | DAX1 inh | hcDAF12 agonist | ssDAF12 agonist
COC(=O)C1=C(C)N(C)C(=NCc2ccc3c(c2)OCO3)NC1c1cccc(F)c1 (stereo not drawn) | 5 | 0 | 1 | 1 | -1
CC(=O)N(C)c1ccc(N=NC2C(=O)N(C(N)=S)N=C2C)cc1 (stereo not drawn) | 2 | 12* | 3 | 4 | 0
CC1CCc2onc(C(=O)O)c2C1 (stereo not drawn) | -1 | -2 | 0 | -1 | -1
Cc1cccc2sc(NC(=O)[C@@H]3CCCN3C(=O)c3cccs3)nc12 | 1 | 2 | 0 | 1 | -1
Cc1ccc(-n2c(SCC(=O)c3ccccc3Br)nnc2-c2ccncc2)cc1 | 2 | -1 | 0 | -2 | -1
O=C(Nc1ccc(S(=O)(=O)N2CCCC2)cc1)c1ccc(OCC2CCCO2)cc1 (stereo not drawn) | -2 | -2 | -4 | -4 | -3
Cc1cccc(Nc2nnc(SC/C(O)=C(\C#N)c3nc4ccccc4[nH]3)s2)c1C | 1 | 2 | 0 | 5 | 1.0*
Cn1cc(C=C2C(=O)CC(C)(C)CC2=O)c2ccccc21 | 1 | 2 | 0 | 1 | 1.3*
CC(C)(C)n1nc(C2CC2)cc1NC(=O)Nc1ccccc1 | -2 | -4 | 0 | 0 | -1
Cc1ccccc1/C=C/c1nc2ccccc2c(=O)[nH]1 | 5 | 11* | 3 | 4 | 0
O=C(CC1c2ccccc2C=C(c2ccsc2)N1c1ccc(-c2cccnc2)cc1)C1CC1 (stereo not drawn) | -4 | 1 | -1 | 0 | -1
CCc1c(-c2ccc(OC)cc2)ncn1CCc1ccccc1OC | -7 | -5 | -2 | -4 | -2
CCN1C(=O)C(C)C=C(C)C=C1C (stereo not drawn) | 3 | -2 | 0 | 0 | -1
O=C(CSc1nnc(-c2cccnc2)n1C1CCCCC1)NC1CCCCCC1 | 2 | -3 | 0 | -1 | -1
Cc1ccc(C2/C(=C(\O)c3cnn(-c4ccccc4)c3C)C(=O)C(=O)N2CCN(C)C)o1 (stereo not drawn) | 2 | 5 | 0 | 3 | -1
C=CCN1C(=O)[C@@H](CC(=O)N2CCN(C(=O)OCC)CC2)[C@]2(C(=O)OC)CCCCC=C12 | -3 | 0 | 0 | 3 | -1
O=C(Nc1ccc(Br)cc1)c1cnccn1 | 2 | 6 | 2 | 0 | 0
Cc1ccsc1C(=O)NNC(=S)NC1CCCCC1 | 1 | 4 | 4.1* | 0 | 0
O=C(Nc1ccc2c(c1)OCCO2)C(c1ccnc2ccccc12)n1c(=O)c(-c2ccco2)nc2ccccc21 (stereo not drawn) | 4 | 7 | 3 | 5 | 1.5*
C[C@@H]1CCN(C2CC2)S(=O)(=O)c2c(cccc2N2CCC[C@@H]2C)O1 | -1 | -1 | -2 | -1 | -1
O=C(Nc1nc2ccc(Cl)cc2s1)[C@@H]1CCCN1C(=O)c1cccs1 | 2 | 10 | 1 | 5.7* | 0
Cc1ccc(NC(=O)c2cnccn2)cc1C | 1 | 11* | 2 | 3 | 0
COc1ccc2c(c1)S/C(=C\C(=O)c1ccncc1)N2C | 6 | 12* | 1 | 1 | 0
CC1=CCC(COC(=O)Nc2ccccc2)CC1 (stereo not drawn) | 3 | 11* | 3 | 2 | 0
CCOc1ccc(C(=O)Nc2nnn(CC)n2)cc1 | 2 | 12* | 1 | 5 | 0
CCn1c2ccccc2c2cc(Nc3cc(C)nc4ncnn34)ccc21 | -5 | -8 | 3.6* | -1 | -2
O=C(Nc1ccccc1)Nc1c(-c2ccc(F)cc2)nc2ncccn12 | 0 | -2 | -1 | -3 | 0
COc1cc(/C=N/N=C2/C(=O)Nc3ccccc32)ccc1O | -1 | 8 | -1 | 6 | 1
COCCCn1c(SCC(=O)Nc2ccc(C(C)=O)cc2)nc2ccccc2c1=O | 0 | 11* | -1 | 0 | -1
COC(=O)Nc1ccc2c(c1)OCO2 | 2 | 5 | 1 | 0 | -1
